Results reported in PubChem BioAssay (EPA / NIEHS).
Results filed as inconclusive are left out. Active and inactive are the calls of the source. Rule for the calls: active = hit-call score of the fitted dose curve at least 0.9, where 1 is the maximum; inconclusive = response in the unintended direction; inactive = score below 0.9.

The molecules below were run against rat Adrenergic Receptor, Alpha 2 (Adra2), Non-selective Binding, Adra2a (gene 25083) (UniProt P22909) (assay: NVS_GPCR_rAdra2_NonSelective: NovaScreen (NVS) G Protein-Coupled Receptor Assay for rat Adrenergic Receptor, Alpha 2 (Adra2), Non-selective Binding (AID 2283299)).
rat Adrenergic Receptor, Alpha 2 (Adra2), Non-selective Binding, Adra2a (gene 25083), sequence (P22909 whole entry, looked up): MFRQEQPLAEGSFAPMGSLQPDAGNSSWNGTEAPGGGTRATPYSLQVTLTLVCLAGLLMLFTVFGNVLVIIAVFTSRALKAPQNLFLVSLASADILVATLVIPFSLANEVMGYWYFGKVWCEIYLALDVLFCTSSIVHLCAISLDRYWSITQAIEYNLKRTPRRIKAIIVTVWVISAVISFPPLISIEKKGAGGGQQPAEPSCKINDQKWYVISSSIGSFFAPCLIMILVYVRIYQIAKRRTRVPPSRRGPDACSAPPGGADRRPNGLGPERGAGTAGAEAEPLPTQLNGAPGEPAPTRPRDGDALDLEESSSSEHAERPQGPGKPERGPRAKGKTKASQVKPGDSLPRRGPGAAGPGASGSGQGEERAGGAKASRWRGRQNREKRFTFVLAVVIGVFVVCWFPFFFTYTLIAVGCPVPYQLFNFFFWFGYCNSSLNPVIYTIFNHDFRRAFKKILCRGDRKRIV
In short: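 Filter-based scintillation counting of radioligand binding to rat cortical membrane receptors, measured 1.25 hours post-dosing; loss of signal versus DMSO indicates displacement. Initial single-concentration duplicate at 25 uM, then concentration series.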

SMILES | AC50 | outcome
COc1ccccc1N | 25 µM (active) | 
[Cl][Sn]([c]1ccccc1)([c]1ccccc1)[c]1ccccc1 | 9.5 µM (active) | 
CCC(C)(C#N)N=NC(C)(C#N)CC (configuration not stated) |  | inactive
C[N+](C)(C)Cc1ccccc1 | 31.5 µM (active) | 

The molecules below were run against Sodium channel protein type 1 subunit alpha (Rattus norvegicus) (UniProt P04774) (assay: NVS_IC_rNaCh_site2: NovaScreen (NVS) Ion Channel Assay for rat Sodium Channel, Site 2 (NaCh) (AID 2283322);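 note: hit means loss of radioligand binding signal relative to DMSO so AC50 marks displacement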).
In short: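 Initial duplicate single-point testing at 25 uM, followed by concentration-response runs for actives. Binding of radioligand to rat forebrain membranes quantified after 1 h via filter-based radiodetection.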

SMILES | AC50 | outcome
NC(=O)CCl | 42.5 µM (active) | 
Brc1c(Br)c(Br)c(Oc2c(Br)c(Br)c(Br)c(Br)c2Br)c(Br)c1Br |  | inactive
CCCCCCCCCCCCN(C)C |  | inactive
CCCCCCCCCCBr |  | inactive
CCOP(=O)(OCC)SCCSCC |  | inactive
CCOP(=S)(OCC)SCS(=O)(=O)C(C)(C)C |  | inactive
CC(C)(COCC1CO1)COCC1CO1 (configuration not stated) | 2.05 µM (active) | 
OC(Cc1ccccc1Cl)(Cn1cncn1)C1(Cl)CC1 (configuration not stated) | 6.73 µM (active) | 
